Hits are enriched below; roughly 2.8% of the tested compounds scored in any of these assays.
MITF act – activators of MITF-driven TRPM1 promoter activity in SK-MEL-5 cells; hit rate 0.75% among 300,000; activation, % at 12.5 µM; AID 588334; SK-MEL-5 TRPM1-promoter luciferase, 24 h; % of positive control, neutral wells = 0;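 active = mean activation of at least 80% with every replicate also reaching 80%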;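 note: 0% = neutral control wells and 100% = parthenolide positive control wells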
Wnt act – activators of Wnt/beta-catenin signaling; Wnt/beta-catenin reporter cell assay, activator, plate reader; activation, % at 9.35 µM; hit rate 1.2% among 300,000; in the data active = activation above about 30%, passing the limit was not always enough;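 note: 0% = neutral control wells and 100% = positive control wells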
FXN GAA850 act – activators of GAA850 frataxin (FXN) promoter. HEK293 lucGAA850 FXN promoter luciferase reporter, 24 h; percent of 10 µM SAHA response. activation, % at 6 µM. hit rate 0.56% among 360,000;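 active = activation above the average of all compounds screened plus 3 SD, cutoff fixed separately per campaign, cut at about 7.5% in these data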;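 note: 0% = DMSO wells and 100% = 10 µM SAHA wells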
esBAF inh – SWI/SNF esBAF complex inhibition | AID 602393 | reporter increase, % at 12.5 µM | mouse ES cells, Bmi1-luciferase knock-in reporter, 24 h; 100% = twice the neutral-well signal | hit rate 2% among 350,000; in the data active = activation above about 40%;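 note: 0% = median of the plate's neutral control wells and 100% = double that signal; a rise in the Bmi1 reporter signal indicates esBAF inhibition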
* hit, by the source's call; . = not tested or not shown.

SMILES	MITF act	Wnt act	FXN GAA850 act	esBAF inh
O=C(N/N=C/c1c[nH]c2ccccc12)c1ccccc1	.	6	5	30
Cc1cc(C(=O)Nc2cccc(-c3ccc(N4CCOCC4)nn3)c2)ccc1[N+](=O)[O-]	76	27	4	.
c1ccc(OCc2nc3ccccc3s2)cc1	.	.	6	-6
CCOC(=O)C1CCCN(C(=O)CSc2nc(C)cc(C)n2)C1 (centres undefined)	-18	0	1	-2
O=c1c(O)c(-c2ccc3c(c2)OCO3)oc2ccccc12	48	.	3	55*
CC(C)c1ccc(/C=N/NC(=O)CCNC(=O)c2ccccc2)cc1	76	-5	2	62*
COc1cc2ncnc(NCc3ccc(Cl)cc3)c2cc1OC	-4	-1	-1	.
Cc1cccc2c(=O)c(C(=O)NCCc3ccccc3)c[nH]c12	39	5	2	52*
O=C(CSc1nncs1)NCCCc1ccccc1	4	78*	2	.
N/C(=N\OC(=O)CCCOc1ccc(Cl)cc1Cl)c1ccncc1	-1	-1	0	4
CN1CCN(C(c2ccccn2)c2cc(Cl)c3cccnc3c2O)CC1 (centres undefined)	-17	58*	4	5
S=C(NCCC1=CCCCC1)Nc1ccc(Cl)cc1	54	11	0	64*
O=C(Nc1nc(-c2cccc(Br)c2)cs1)Oc1ccccc1	48	13	4	45*
Nc1nnc(SCc2ccc(F)cc2Cl)s1	24	3	0	4
COc1ccc(S(=O)(=O)N(C)C[C@@H]2OCCCC[C@H](C)Oc3ccc(NC(=O)CCCN(C)C)cc3C(=O)N([C@H](C)CO)C[C@@H]2C)cc1	.	.	.	-1
COc1cccc(NC(=O)NC2CCCCCCC2)c1	89*	13	5	39
O=C(NC(=S)Nc1nc2ccccc2s1)c1ccco1	0	53*	5	.
CN1CCN(C(=O)C[C@@H]2CC[C@@H]3[C@H](COC[C@@H](O)CN3C(=O)C3CC3)O2)CC1	.	.	.	2
O=C(Nc1ccc(Cl)cc1Cl)c1ccc(-c2ccccc2)cc1	10	7	1	.
COc1ccc2cc(-c3ccsc3)ncc2c1	-59	41*	7	29
O=c1[nH]c(S)nc2sc3c(c12)CCCC3	.	.	0	-2
O=c1oc(-c2cccs2)nc2sc3c(c12)CCCC3	6	-4	-1	26
CN1CCSc2ccc(C(=O)Nc3cccc(F)c3)cc21	65	10	5	50*
O=C(OCC(=O)N1CCCC1)c1ccccc1O	45	17	5	17
COc1ccc(OCc2nc3ccccc3[nH]2)cc1	72	.	4	21
SMILES	MITF act	Wnt act	FXN GAA850 act	esBAF inh
COc1ccc(C(C#N)=Cc2ccc(OC)c(OC)c2)cc1	.	2	3	68*
Cc1ccc2oc(-c3cccc(NC(=S)NC(=O)c4cccs4)c3)nc2c1	12	22	3	.
C[C@@H]1CN([C@H](C)CO)C(=O)c2cccc(NS(=O)(=O)c3ccc(Cl)cc3)c2O[C@@H]1CN(C)Cc1ccc(C(=O)Nc2ccccc2N)cc1	.	.	.	-19
C/C(NC(=O)c1cccc(F)c1)=C1/C(=O)C[C@@H]2[C@H]1C2(C)C	109*	.	4	65*
O=C(NCc1ccc(Cl)cc1Cl)Nc1ccccc1	66	46*	6	.
CCOC(=O)c1c(Nc2ccc(OC)cc2)n[nH]c1C	.	34*	.	.
O=C(CN1C(=O)CCC1=O)Nc1nc2c(F)cc(F)cc2s1	6	1	1	-2
Cc1c(NC(=O)c2ccc(Cl)nc2)cccc1-c1nc2cccnc2s1	-11	-2	1	.
N=c1oc2ccccc2cc1C(=O)Nc1ccc(F)cc1	-12	38*	3	-16
Cc1ccc(CS(=O)(=O)c2ncc(Cl)c(C(=O)Nc3ccc(OC(F)F)cc3)n2)cc1	-82	-11	-2	-13
Cn1cnc(S(=O)(=O)N2CCCC(c3cc(C(=O)Nc4ccc(F)c(Cl)c4)no3)C2)c1 (centres undefined)	.	0	1	53*
CCOC(=O)CC(=O)CSc1nc2c(cc1C#N)CCCCCC2	.	.	-1	29
O=C(OCC(=O)N1CCCCCC1)c1ccccc1Br	75	14	4	54*
CN(c1ccc(C(=O)COC(=O)C2CC2)cc1)S(C)(=O)=O	83*	14	3	3
O=C(COC(=O)c1c2c(nc3ccccc13)/C(=C\c1ccco1)CC2)NC1CCCC1	-3	-3	0	12
O=C(/C=C/c1nc2ccccc2s1)N1CCCCCC1	100*	10	6	32
O=C(CCc1ccccc1)Nc1ccc(Cl)cn1	19	.	0	43*
O=C(O)c1cccc(NN=C2c3ccccc3-c3ccccc32)c1	16	0	1	.
N#Cc1ccccc1OCC(=O)Nc1ccc2c(c1)OCO2	.	3	1	65*
CCC(=O)N(C)C[C@H]1Oc2cc(-c3cncnc3)ccc2S(=O)(=O)N([C@@H](C)CO)C[C@H]1C	.	.	.	-1
O=C(Nc1ncccc1O)c1ccc2c(c1)OCCO2	21	99*	7	10
